Source: PubChem BioAssay (EPA / NIEHS)
Values joined by “and” are separate entries in the source; they are usually repeats but may differ in a detail not shown here. Identical values can stand only once. Results filed as inconclusive are left out. Some compounds were tested as several samples or in several runs, with calls that do not always agree. Active and inactive are the calls of the source. Rule for the calls, unless noted: active = hit-call score of the fitted dose curve at least 0.9, where 1 is the maximum; inconclusive = response in the unintended direction; inactive = score below 0.9.

Key:
[1] = target: Bile acid receptor (Homo sapiens) (UniProt Q96RI1); test: OT_FXR_FXRSRC1_1440: Odyssey Thera (OT) 24-hour HEK293T Protein-Complementation Assay for Farnesoid X receptor/SRC-1 Co-activator (AID 2283384)
Sequence of Bile acid receptor (Homo sapiens) (Q96RI1 whole entry, looked up, the tested form may be a part): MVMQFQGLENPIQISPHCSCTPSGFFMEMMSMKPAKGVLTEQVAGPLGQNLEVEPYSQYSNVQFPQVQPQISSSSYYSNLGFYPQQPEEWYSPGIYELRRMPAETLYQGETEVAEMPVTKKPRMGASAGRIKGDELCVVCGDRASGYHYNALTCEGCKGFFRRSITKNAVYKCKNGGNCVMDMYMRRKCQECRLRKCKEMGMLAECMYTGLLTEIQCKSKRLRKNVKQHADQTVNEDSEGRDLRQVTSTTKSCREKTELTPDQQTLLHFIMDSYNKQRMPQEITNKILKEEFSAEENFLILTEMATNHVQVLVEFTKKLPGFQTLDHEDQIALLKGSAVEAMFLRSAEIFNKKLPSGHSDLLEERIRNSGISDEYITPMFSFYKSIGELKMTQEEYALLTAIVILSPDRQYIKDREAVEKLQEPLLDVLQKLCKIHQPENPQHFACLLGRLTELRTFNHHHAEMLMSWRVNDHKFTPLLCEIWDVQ
Procedure, shortened: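 HEK293T cells were dosed with compound and read 24 h later by fluorescence intensity from protein-fragment complementation reporting FXR/SRC-1 co-activator interaction. Gain of signal was fitted relative to DMSO negative control as baseline.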

[2] = target: Retinoic acid receptor RXR-alpha (Homo sapiens) (UniProt P19793); test: OT_NURR1_NURR1RXRa_1440: Odyssey Thera (OT) 24-hour HEK293T Protein Complementation Assay for Nurr1/retinoid X receptor (RXR) (AID 2283386)
Sequence of Retinoic acid receptor RXR-alpha (Homo sapiens) (P19793 whole entry, looked up, the tested form may be a part): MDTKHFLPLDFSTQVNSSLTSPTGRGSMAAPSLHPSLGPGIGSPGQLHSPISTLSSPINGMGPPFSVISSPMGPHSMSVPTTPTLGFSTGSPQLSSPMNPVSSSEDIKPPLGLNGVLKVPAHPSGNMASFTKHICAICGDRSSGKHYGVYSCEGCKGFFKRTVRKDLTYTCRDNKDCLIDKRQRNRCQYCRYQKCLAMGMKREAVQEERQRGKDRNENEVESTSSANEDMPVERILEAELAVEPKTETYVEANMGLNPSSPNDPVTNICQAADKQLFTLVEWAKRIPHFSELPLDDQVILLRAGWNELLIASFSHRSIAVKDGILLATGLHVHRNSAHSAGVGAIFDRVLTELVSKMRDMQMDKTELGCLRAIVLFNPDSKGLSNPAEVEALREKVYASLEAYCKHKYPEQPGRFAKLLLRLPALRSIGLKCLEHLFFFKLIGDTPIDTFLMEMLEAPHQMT
Procedure, shortened: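 HEK293T cells were dosed with compound and read 24 h later by fluorescence intensity in a protein-fragment complementation format, where Nurr1–RXRα interaction reconstitutes a split reporter. Activity was fitted as gain of signal relative to DMSO baseline.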

[3] = target: Peroxisome proliferator-activated receptor gamma (Homo sapiens) (UniProt P37231); test: OT_PPARg_PPARgSRC1_0480: Odyssey Thera (OT) 8-hour Protein-Complementation Assay for Peroxisome Proliferator-activated Receptor Gamma / SRC-1 Co-activator (AID 2283387);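 note: nuclear to cytoplasmic split Venus YFP fluorescence ratio reporting PPARg SRC-1 interaction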
Sequence of Peroxisome proliferator-activated receptor gamma (Homo sapiens) (P37231 whole entry, looked up, the tested form may be a part): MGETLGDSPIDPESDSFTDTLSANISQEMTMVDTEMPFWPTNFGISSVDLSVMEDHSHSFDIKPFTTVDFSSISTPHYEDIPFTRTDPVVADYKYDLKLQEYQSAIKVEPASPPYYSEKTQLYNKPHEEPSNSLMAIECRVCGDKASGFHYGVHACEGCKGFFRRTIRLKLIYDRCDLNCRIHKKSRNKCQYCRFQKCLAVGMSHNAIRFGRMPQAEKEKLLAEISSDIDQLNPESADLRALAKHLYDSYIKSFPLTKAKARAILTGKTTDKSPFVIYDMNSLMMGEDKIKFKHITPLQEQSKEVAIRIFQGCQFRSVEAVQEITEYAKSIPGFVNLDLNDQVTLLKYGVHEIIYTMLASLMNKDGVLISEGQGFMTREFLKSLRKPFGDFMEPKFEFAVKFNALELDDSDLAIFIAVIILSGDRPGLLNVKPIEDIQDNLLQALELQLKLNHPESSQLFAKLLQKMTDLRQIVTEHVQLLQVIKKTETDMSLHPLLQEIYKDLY
Procedure, shortened: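 Split-YFP (IFP1/IFP2) PPARg/SRC-1 reporter, HEK293T, 37 °C, 5% CO2; 8 h compound; formaldehyde fix + Draq5; high-content imaging, N/C ratio, ≥350 cells/image, positive direction vs DMSO.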

[4] = target: Peroxisome proliferator-activated receptor gamma (Homo sapiens) (UniProt P37231); test: OT_PPARg_PPARgSRC1_1440: Odyssey Thera (OT) 24-hour Protein-Complementation Assay for Peroxisome Proliferator-activated Receptor Gamma/ SRC-1 Co-activator (AID 2283388);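 note: nuclear to cytoplasmic ratio of reconstituted Venus YFP fluorescence in fixed imaged cells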
Procedure, shortened: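 Readout: nuclear-to-cytoplasmic 488 nm fluorescence ratio, ≥350 cells per image, 8 images per well, after 24 h compound exposure of HEK293T expressing PPARg/SRC-1 split-YFP fusions. Activity fitted in positive direction against DMSO.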

[5] = target: Retinoic acid receptor RXR-alpha (Homo sapiens) (UniProt P19793); test: OT_NURR1_NURR1RXRa_0480: Odyssey Thera (OT) 8-hour HEK293T Protein Complementation Assay for Nurr1/retinoid X receptor (RXR) (AID 2283385)
Procedure, shortened: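 HEK293T cells expressing Nurr1 and RXRα fused to reporter fragments were dosed with compound for 8 hours. Complex formation was read as fluorescence intensity and analysed as gain of signal against DMSO as baseline.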

[6] = CEETOX_H295R_CORTIC: CeeTox H295R High-throughput Steroidogenesis Assay for Corticosterone (CORTIC) (AID 2283437; active = hit-call score of the fitted dose curve at least 0.9, where 1 is the maximum; inactive = score below 0.9;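 note: corticosterone secreted into medium quantified by mass spectrometry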); conditions: actives raise or lower the signal
Procedure, shortened: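 H295R adrenal cells prestimulated 48 hours with 10 uM forskolin, then exposed 48 hours to chemical in 0.1% DMSO. Corticosterone in medium measured by HPLC-MS/MS after MTBE extraction; MTT viability in the same wells; bidirectional fit versus DMSO.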

[7] = CEETOX_H295R_11DCORT: CeeTox H295R High-throughput Steroidogenesis Assay for 11-Deoxycortisol (11DCORT) (AID 2283432; active = hit-call score of the fitted dose curve at least 0.9, where 1 is the maximum; inactive = score below 0.9;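 for AC50: 11-deoxycortisol secreted into the medium measured by LC-MS/MS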); conditions: actives raise or lower the signal
Procedure, shortened: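 Steroidogenesis in human H295R cells: 48 h chemical exposure after forskolin priming, 11-deoxycortisol measured by LC-MS/MS.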

[8] = CEETOX_H295R_OHPREG: CeeTox H295R High-throughput Steroidogenesis Assay for OH-Pregnenolone (OHPREG) (AID 2283434; active = hit-call score of the fitted dose curve at least 0.9, where 1 is the maximum; inactive = score below 0.9); conditions: actives raise or lower the signal
Procedure, shortened: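 H295R cells pre-stimulated 48 h with 10 uM forskolin, then exposed 48 h to chemical in 0.1% DMSO. 17alpha-hydroxypregnenolone in medium quantified by MTBE extraction and HPLC-MS/MS; bidirectional fit versus DMSO, viability checked by MTT.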

[9] = CEETOX_H295R_OHPROG: CeeTox H295R High-throughput Steroidogenesis Assay for OH-Progesterone (OHPROG) (AID 2283435; active = hit-call score of the fitted dose curve at least 0.9, where 1 is the maximum; inactive = score below 0.9); conditions: actives raise or lower the signal
Procedure, shortened: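 H295R human adrenal cells were prestimulated 48 h with 10 uM forskolin, then exposed 48 h to test chemical (0.1% DMSO final). 17alpha-hydroxyprogesterone in medium was measured by HPLC-MS/MS after MTBE extraction; bidirectional fitting vs DMSO.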

[10] = CEETOX_H295R_ANDR: CeeTox H295R High-throughput Steroidogenesis Assay for Androstenedione (ANDR) (AID 2283436; active = hit-call score of the fitted dose curve at least 0.9, where 1 is the maximum; inactive = score below 0.9); conditions: actives raise or lower the signal
Procedure, shortened: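 H295R cells, following OECD 456 with minor changes, exposed to chemicals for 48 h. Androstenedione in the medium was quantified by HPLC-MS/MS after MTBE extraction. Fitting was bidirectional versus DMSO; chemicals were diluted until MTT viability was ≥70%.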

Measured: AC50

NCc1cccc(CN)c1
inactive: [1] | [2] | [3] | [4]

CCCCCCCCCCCCCCC
inactive: [5] | [2]

CCCCCCCCCCCC(=O)O
inactive: [5] | [2] | [3] | [4]

O=C(CCCN1CCC(O)(c2ccc(Cl)cc2)CC1)c1ccc(F)cc1
active: [2] 80.3 µM
inactive: [1] | [5] | [2] | [3] | [4] | [6]

c1cnc2c(c1)ccc1cccnc12
active: [2] 0.727 µM
inactive: [5] | [3] | [4]

CCCCCCCCCCCC
active: [5] 39.2 µM
inactive: [2] | [3] | [4]

C=CC(C)(CCC=C(C)C)OC(C)=O (stereo unspecified)
inactive: [1] | [5] | [3] | [4]

CCCCc1oc2ccccc2c1C(=O)c1cc(I)c(OCCN(CC)CC)c(I)c1
active: [1] 8.87 µM | [5] 8.75 µM | [2] 8.94 µM and 8.82 µM
inactive: [5] | [3] | [4]

Cc1cc(C(C)(C)C)c(O)c(C(C)(C)C)c1
inactive: [3] | [4]
active: [1] 11.4 µM | [5] 74.6 µM | [2] 77.3 µM

CCC(C)c1ccccc1O (stereo unspecified)
inactive: [5] | [2] | [3] | [4]

Cc1cc(C(=C2C=CC(=Nc3ccc(S(=O)(=O)O)cc3)C=C2)c2ccc(Nc3ccc(S(=O)(=O)O)cc3)cc2)cc(S(=O)(=O)O)c1N
inactive: [1] | [3] | [4]

O=S(=O)(O)c1ccccc1
inactive: [1] | [5] | [2] | [3] | [4]

NS(=O)(=O)O
inactive: [5] | [2] | [3] | [4]

O=C(c1ccccc1)c1ccccc1
inactive: [5] | [2]

CN(Cc1cnc2nc(N)nc(N)c2n1)c1ccc(C(=O)N[C@@H](CCC(=O)O)C(=O)O)cc1
inactive: [1] | [5] | [2] | [3] | [4]

CCCCC=O
inactive: [1] | [5] | [2]

O=C1OC2(c3ccccc31)c1cc(I)c(O)c(I)c1Oc1c2cc(I)c(O)c1I
inactive: [5]

Cc1[nH]nc2c1N=C(c1ccccc1Cl)c1cc([N+](=O)[O-])ccc1N2
active: [1] 0.279 µM

CN(C)CCOC(c1ccccc1)c1ccccc1
active: [2] 6.73 µM
inactive: [5] | [2]

CCCCCCCCCC=CCC1CC(=O)OC1=O (stereo unspecified)
inactive: [1] | [5] | [3] | [4]

COc1cc([N+](=O)[O-])ccc1N
active: [1] 28 µM | [9] 15.1 µM
not listed: [3]
inactive: all other assays above

CCCCCCc1ccc(N)cc1
inactive: [5] | [2] | [3] | [4]
active: [1] 6.61 µM

CCCCCCC(C)(C)C(=O)O
inactive: [1] | [5] | [2] | [3] | [4]

CCCCCCCCCCCCOC(=O)c1cc(O)c(O)c(O)c1
inactive: [1] | [3] | [4]

CS(=O)(=O)c1ccc([C@@H](CC2CCCC2)C(=O)Nc2cnccn2)cc1Cl
inactive: [5]

OCC(CO)(CBr)CBr
inactive: [1] | [5] | [3] | [4]

CCCCCC(C)OC(=O)COc1ccc(Cl)c2cccnc12 (stereo unspecified)
active: [1] 22.7 µM | [5] 15 µM | [7] 18.7 µM
not listed: [10]
inactive: all other assays above

Cc1ccc(C)c(S(=O)(=O)O)c1
inactive: [5] | [3] | [4]

c1cc[nH]c1
inactive: [7] | [8] | [9] | [10] | [6]

O=C(O)c1cccc(C(=O)O)n1
inactive: [5] | [2] | [3] | [4]

N=C(N)c1ccc(OCCCCCOc2ccc(C(=N)N)cc2)cc1
inactive: [5] | [3] | [4]

Cc1ccc(S(=O)(=O)O)cc1
inactive: [2]

Clc1ccc(Nc2nnc(Cc3ccncc3)c3ccccc23)cc1
inactive: [7] | [8] | [9]
active: [6] 2.38 µM

Oc1cc2ccccc2cc1O
inactive: [7] | [8] | [9] | [10] | [6]

Cc1cccc2c1ccc1ccccc12
inactive: [7] | [8] | [9] | [10] | [6]

C[C@]12CC[C@@H]3c4ccc(O)cc4CC[C@H]3[C@@H]1C[C@@H](O)[C@@H]2O
active: [8] 31.8 µM
not listed: [1] | [10]
inactive: all other assays above

CC(C)c1c(C(=O)Nc2ccccc2)c(-c2ccccc2)c(-c2ccc(F)cc2)n1CC[C@@H](O)C[C@@H](O)CC(=O)O
inactive: [3] | [4]
